Source: PubChem (National Center for Advancing Translational Sciences (NCATS))
Only some compounds are listed: those with a hit (about 8.9% of all), similar ones and a draw of the others.
MCF10A rerep = DNA re-replication induction in MCF 10a cells. 350,000 compounds, 2.9% hits. Potency, µM (doses to about 46.1 µM), inactives show at the highest dose activity, positive = re-replication, actives largely listed as activators. MCF 10A DNA re-replication, Hoechst nuclear intensity, 48 h. AID 624296; further: potency means the concentration at half of the fitted maximal effect; % of control where 0% means no effect; nearly all actives have a fitted effect of over 50% in size
KB-V1 cytotox = kills drug-selected multidrug resistant KB-V1 cells. KB-V1 MDR cells viability, CellTiter-Glo, 72 h. Potency, µM (top dose mostly 46.1 µM), actives largely listed as cytotoxic. 400,000 compounds, 3.4% hits. AID 1347076; further: potency means the concentration at half of the fitted maximal effect; on the % scale 0 is the no-effect control and ±100 the full control effect; nearly all actives have a fitted effect of over 60% in size
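Drug-selected KB-V1 cells, grown in DMEM lacking phenol red with 10% FBS, receive compound titrations; after three days at 37 degrees C, surviving cell ATP is quantified by CellTiter-Glo luminescence and responses normalized and curve-fitted.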
SW480 rereplic = DNA re-replication induction in SW480 cells | SW480 DNA re-replication, Hoechst DNA content imaging, 48 h | Potency, µM (highest dose often 46.1 µM), without a hit: top-dose re-replication activation, most hits filed as activators | 340,000 compounds, 1.8% hits; further: potency means the concentration at half of the fitted maximal effect; % of control where 0% means no effect; nearly all actives have a fitted effect of over 55% in size
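Treated cells incubate 48 hr (37 C, 5% CO2), are stained 40 min with Hoechst, and nuclear fluorescence is enumerated; a rise in nuclei with high DNA signal marks re-replication.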
KB-3-1 cytotox = kills parental KB-3-1 adenocarcinoma cells; KB-3-1 viability, CellTiter-Glo ATP luminescence, 72 h; Potency, µM (top dose mostly 46.1 µM), most hits filed as cytotoxic; 400,000 compounds, 1.4% hits; further: potency means the concentration at half of the fitted maximal effect; on the % scale 0 is the no-effect control and ±100 the full control effect; nearly all actives have a fitted effect of over 60% in size
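Viability of parental KB-3-1 cells, measured by CellTiter-Glo luminescence, followed a 72 h incubation at 37 °C with pinned compounds in phenol-red-free DMEM containing 10% FBS.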
D3 ag = D3 dopamine receptor (human) agonism | D3R DiscoveRx beta-arrestin cells, luminescence, 90 min | max activation, % | 410,000 compounds, 0.58% hits | P35462 | AID 652048; in the data active means max activation above about 30%; further: 0% is about no effect
Target sequence (P35462 whole entry, looked up): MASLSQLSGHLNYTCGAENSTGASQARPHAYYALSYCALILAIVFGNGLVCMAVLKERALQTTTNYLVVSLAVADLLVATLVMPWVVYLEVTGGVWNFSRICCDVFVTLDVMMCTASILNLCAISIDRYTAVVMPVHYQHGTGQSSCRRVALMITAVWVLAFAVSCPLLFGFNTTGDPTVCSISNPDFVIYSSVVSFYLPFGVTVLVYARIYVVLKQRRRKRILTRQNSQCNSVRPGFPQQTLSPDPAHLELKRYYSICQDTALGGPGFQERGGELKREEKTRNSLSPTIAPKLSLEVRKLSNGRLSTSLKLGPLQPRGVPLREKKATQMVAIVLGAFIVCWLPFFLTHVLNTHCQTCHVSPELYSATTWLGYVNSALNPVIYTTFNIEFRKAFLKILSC
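Agonist mode: compounds and dopamine controls were applied to plated cells for 90 min at 37 degrees C after an overnight attachment at 1500 cells/well. Luminescent read-out followed 30 - 60 minutes at room temperature with DiscoveRx detection reagent.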
DRD3 antagonist = D3 dopamine receptor (human) antagonism | P35462 | D3R cells, DiscoveRx beta-arrestin luminescence, antagonist mode; hits give low values | max response, negative = inhibition, % | 360,000 compounds, 2.5% hits | AID 652054; in the data active means max response below about -50%; inconclusive means no clear call, values can overlap the other calls; further: on the % scale 0 is the no-effect control and ±100 the full control effect
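Cells plated overnight at 1500 cells/well, then exposed to library compounds with dopamine controls for 90 minutes at 37 degrees C. DiscoveRx reagent added for 30–60 minutes at room temperature; luminescence read, quantitative HTS format.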
The depositor's hits bear a star; i = inactive; ? = inconclusive; · = no result given. Unless noted, the call rests on the fitted dose curve; in most records, active means well fitted curve in the direction sought with a large enough effect; inconclusive means small, poorly fitted or top-dose-only effect, or another doubt; inactive means no such curve, though single readings can be large; an effect the other way counts as inactive or inconclusive.

SMILES	MCF10A rerep	KB-V1 cytotox	SW480 rereplic	KB-3-1 cytotox	D3 ag	DRD3 antagonist
COc1ccc(-c2nc(CN3CCN(c4cc(C)nc(C)c4)CC3)c(C)o2)c2ccccc12	16µM*	i	?	?	-14	-9
O=C1C=CC(=O)N1N(c1ccccc1)c1ccccc1	5.2µM*	i	?	i	-8	?
O=C1C2CCCN2C(=O)N1CCCCN1CCN(c2ccccc2)CC1 (centres undefined)	0%	i	-1%	i	30	-24
CCOc1ccc(CNC(=O)c2c(C)nn(-c3ccc(F)cc3)c2-n2cccc2)cc1	·	13µM*	·	?	3	·
c1ccc(C2OC3c4cccc5cccc(c45)C3N2c2ccccc2)cc1 (centres undefined)	18µM*	i	?	i	-5	-59*
COc1ccc(N2CCN(CC(O)COc3ccccc3C(C)(C)C)CC2)cc1 (centres undefined)	·	i	·	i	-26	·
COc1cc2c(c(OC)c1OC)-c1ccc(SC)c(=O)cc1C(NC(=O)c1ccccc1)CC2 (centres undefined)	?	0.73µM*	0.015µM*	0.0092µM*	-5	-8
O=C(NCCCn1ccnc1)c1cc(-c2cccs2)on1	15%	15µM*	4%	15µM*	-7	0
CC(=O)c1c(C)[nH]c(C(=O)COc2cc(C)cc(C)c2)c1C	21%	2.6µM*	1%	i	-10	34
O=C(CSc1nccn1Cc1ccc(F)cc1)Nc1ccc2c(c1)OCCO2	·	·	·	·	-7	·
Cc1ccc(Cl)cc1NC(=O)Cn1nc2c(cc1=O)CC(C)CC2 (centres undefined)	·	·	·	·	-3	·
Cc1cccc(S(=O)Cc2ccc(C(=O)NC3CCN(Cc4ccccc4)CC3)o2)c1 (centres undefined)	11%	i	9%	i	-21	-67*
COC(=O)[C@@]1(Cc2ccc(F)cc2)[C@H]2c3cc(C(=O)N(C)C)n(CCF)c3C[C@H]2CN1C(=O)c1ccccc1	·	?	·	i	3	0
Cn1c(=O)c2[nH]c(CN(Cc3ccccc3)Cc3ccccc3)nc2n(C)c1=O	4%	8.2µM*	-8%	i	5	6
c1ccc(Cc2nnc3sc(-c4ccncc4)nn23)cc1	17%	i	0%	i	-17	-29
CCOc1ccc(OCC)c(-c2c(=O)n(OCc3ccccc3Br)c3ccccc3[n+]2[O-])c1	-14%	i	?	i	0	7
COCCNC(=O)c1ccc(Cn2c(SCC(=O)NC(C)C)nc3ccccc3c2=O)cc1	·	i	·	i	0	·
Cc1ccc(NC(=O)CSC2=C(C#N)C(c3ccco3)C3=C(CC(C)(C)CC3=O)N2)cc1 (centres undefined)	9%	i	?	i	-2	0
COc1ccccc1CN=C1NC(=O)C(CC(=O)Nc2ccc(C(C)=O)cc2)S1 (centres undefined)	-12%	i	-5%	i	53*	-3
COc1ccc(Br)cc1CN1CCCC(C(=O)N2CCCCC2)C1 (centres undefined)	15%	i	2%	i	-9	-89*
CCCCn1nnnc1SCC(=O)NNC(=O)c1ccco1	-1%	i	-1%	i	-2	-6
CN1CCN(c2oc(-c3ccccc3Cl)nc2S(=O)(=O)c2ccccc2)CC1	1%	?	7%	i	-7	-79*
O=C(c1ccco1)n1nc(-c2ccccc2)nc1NCc1ccccc1Cl	·	i	·	i	-5	·
COc1ccc(-c2noc(CC(=O)Nc3ccc(Br)cc3C)n2)cc1	·	i	·	i	-16	·
COc1ccc(Cl)cc1Nc1ccc2cc(S(=O)(=O)N3CCCCC3)ccc2n1	·	i	·	i	0	·
COc1ccc(CCC(=O)O)c(O)c1	0%	?	-1%	i	5	23
Cc1ccc(N=C2NC(=O)/C(=C/c3cccs3)S2)cc1C	16µM*	?	-1%	i	-19	-16
CCCC(=O)Nc1cc(-c2nc3cccnc3s2)ccc1C	·	i	·	i	-22	·
Cc1cc(-c2nc(-c3ccc(C(C)(C)C)cc3)no2)no1	0%	?	?	i	6	5
COc1ccccc1N1CCN(C(=O)CCCCCn2c(=S)[nH]c3cc4c(cc3c2=O)OCO4)CC1	·	i	·	i	-1	68
